Laboratory results published in PubChem BioAssay (NCI).
Compounds without any hit were thinned out: in the full panel of roughly 79,000, 15% have a hit. Unmarked numbers belong to inactive results. Calls of active or inactive are those of the source. No stated cut-off is given here; in the data, active means growth inhibition above about 70%; inactive means the rest.

Experiments:
[1] = NCI Yeast Anticancer Drug Screen. Data for the rad50 strain (AID 155);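 further: 0% = growth of vehicle-only cultures of the same strain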; details: S. cerevisiae rad50 strain growth inhibition; at 50.0 µM; hits give high values
Method in brief: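 Compounds were tested on a yeast strain with an engineered DNA damage repair alteration; the reported value is growth inhibition normalised to vehicle treatment.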

[2] = NCI Yeast Anticancer Drug Screen. Data for the mec2-1 strain (AID 157); details: S. cerevisiae mec2-1 strain, at 50.0 µM, hits give high values
Method in brief: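 Mutant yeast (mec2-1) grown with compound; growth inhibition relative to vehicle control reported.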

[3] = NCI Yeast Anticancer Drug Screen. Data for the sgs1 mgt1 strain (AID 161);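 further: 0% = growth of cultures given vehicle only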; details: S. cerevisiae sgs1 mgt1 strain, at 50.0 µM, hits give high values
Method in brief: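 Compounds are added to genetically altered yeast, and growth is compared with cultures given vehicle alone to give percent inhibition.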

[4] = NCI Yeast Anticancer Drug Screen. Data for the cln2 rad14 strain (AID 165);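 further: 0% = growth equal to vehicle treated cultures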; details: S. cerevisiae cln2 rad14 strain, at 50.0 µM, hits give high values
Method in brief: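 Readout is yeast growth inhibition versus vehicle-treated controls, using a strain with cln2 and rad14 alterations exposed to compound.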

[5] = NCI Yeast Anticancer Drug Screen. Data for the bub3 strain (AID 167); details: S. cerevisiae bub3 mutant strain, at 50.0 µM, hits give high values
Method in brief: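 Growth of a checkpoint-deficient yeast mutant is measured after compound exposure. Values represent inhibition relative to vehicle.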

[6] = NCI Yeast Anticancer Drug Screen. Data for the mlh1 rad18 strain (AID 175); details: S. cerevisiae mlh1 rad18 strain growth inhibition; at 50.0 µM; hits give high values
Method in brief: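 Genetically defined yeast (DNA repair-deficient) exposed to compounds; growth inhibition determined relative to vehicle.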

Compound | growth inhibition [1] | growth inhibition [2] | growth inhibition [3] [%] | growth inhibition [4] [%] | growth inhibition [5] [%] | growth inhibition [6]
NC(=O)c1nc2ccccc2nc1Nc1ccc(Cl)cc1Cl | 29% | 10.2% | 7.55 | -0.9 | 13 | 23.2%
O=C(NCc1cccs1)OC1CC2CCC1C2 (stereo not drawn) | 1.6% | -7.45% | 10.8 | -14.8 | -8 | 20.4%
CCN(CC)CCCC(C)Nc1nccc(/C=C/c2ccc(Cl)cc2)n1 (stereo not drawn) | 9.9% | 16.3% | 28.9 | -1.1 | 14 | 41.7%
CCCCCC1CC[N-]CC1.CCCCCC1CC[N-]CC1.N#C[S-].N#C[S-].[Cu] | 33.4% | 12.7% | 5 | -33.1 | -16.7 | 24.1%
Nc1nc(N)c(N)c(Nc2ccc(Cl)cc2)n1 | 27.5% | 22.3% | 9 | 21.4 | -1.95 | 2.5%
O=C(Cl)c1c(F)c(F)c(F)c(F)c1F | -29.6% | -26.1% | -7.4 | 19.4 | 1.25 | -18.9%
O=[N+]([O-])c1ccc(F)c(Cl)c1 | -10.7% | -25.1% | -1.6 | 4.55 | 9.3 | -7.25%
CC12CCC(=O)C=C1CCC1C2C(=O)CC2(C)C1CCC2(O)C(=O)Cn1c(=O)cc[nH]c1=O (stereo not drawn) | 10.1% | 7.75% | 25.6 | 11.8 | 0.3 | 7.65%
CCCCn1c(CCC)nc([N+](=O)[O-])c1Sc1ncn[nH]1 | -4.15% | 6.15% | -28.4 | -1 | -20.2 | 8.6%
O=C(O)c1ccc(Cl)cc1CC(Cl)(Cl)Cl | 3.55% | 25.5% | 15.1 | 24.5 | 21.1 | 17.1%
Cc1ccccc1-n1c(C)nc(-c2ccccc2)cc1=O | -23.4% | -47.2% | -4.9 | 15.5 | -9.4 | 2.8%
Cc1cc(C)nc(NS(=O)(=O)c2ccc(NC(=O)c3cccc4c(Nc5ccc(S(=O)(=O)N=C(N)N)cc5)c5ccc(Cl)cc5nc34)cc2)n1 | 16.4% | 23.3% | 27.2 | 24.4 | 13 | 32.8%
Cc1cc2nc(C(C)C(=O)c3ccc(Cl)cc3)c(=O)[nH]c2cc1C (stereo not drawn) | -12.1% | -12.7% | -0.9 | 0.5 | -24.4 | -3.9%
CC1(C)C/C(=C/c2ccccc2)C(=O)O1 | -14.6% | -6.95% | -3.45 | -31.5 | -4.05 | -19.3%
O=C(CCCSCCCC(=O)N/N=C/c1ccccc1O)N/N=C\c1ccccc1O | 4.7% | -0.5% | 4.95 | 0.75 | 6.65 | 19.8%
COc1cc(OC(=O)/C=C2/CCC(=O)O2)c2c(c1)OC1OC(=O)CC21 (stereo not drawn) | 13.6% | -4.95% | 13.8 | -3.4 | -1.9 | 15.8%
CCc1c(CBr)c(=O)[nH]c2ccccc12 | 8.7% | -8.1% | -10.8 | 0.9 | 1.3 | 2.55%
NC(CCCCNC(=O)OCc1ccccc1)C(=O)OCc1ccccc1 (stereo not drawn) | -15.2% | -20.4% | -9.7 | 15.6 | -0.75 | -18.5%
COc1ccccc1NC(=O)NC1CCCCC1 | -2.8% | -4.65% | -8.2 | -88 | 5.5 | -15.2%

Compound | growth inhibition [1] | growth inhibition [2] | growth inhibition [3] [%] | growth inhibition [4] [%] | growth inhibition [5] [%] | growth inhibition [6]
CN1C(=O)N(c2nc3ccccc3[nH]2)C(C)(C)C1=O | 5.25% | 1.9% | -23.8 | -6.4 | 6.35 | 18.6%
O=C(/C=C(\N=P(c1ccccc1)(c1ccccc1)c1ccccc1)C(F)(F)C(F)(F)C(F)(F)C(F)(F)C(F)(F)C(F)(F)C(F)(F)F)c1ccccc1 | -16.1% | -13.2% | -17.3 | 0.65 | 14.2 | -3%
CCCC12C=C(OC)C(=O)C=C1OC(c1cc(OC)c(OC)c(OC)c1)C2C (stereo not drawn) | -14.8% | -23.4% | -18.8 | -4.45 | -6.8 | -13.4%
CC(C)C12Cc3c(ccc4ccccc34)OC1(C)Oc1ccc3ccccc3c1C2 (stereo not drawn) | 18.6% | -17.4% | -13.5 | 20.1 | -6.8 | 7.05%
Cn1c2c(c3ccccc31)CCN(CCCCN1CCc3c(n(C)c4ccccc34)C1=O)C2 | -0.05% | -24.4% | -19.3 | 5.25 | -5 | -12.8%
CCOC(=O)/C(C=Nc1c(C)n(C)n(-c2ccccc2)c1=O)=C(/C)O | 19.7% | 10.7% | 11.7 | 27.5 | 10.8 | 23.6%
O=[N+]1C=CC(=NN=c2ccn([O-])cc2)C=C1 | 33.9% | 15.5% | 8.65 | 14.6 | 8 | 26.9%
Nc1c(Br)cc2c([nH]c(=O)c3cc(Br)ccc32)c1Br | 47.1% | 32.2% | 27.1 | 27.8 | 8.75 | 32.1%
Cc1ccc2nc(N/N=C/c3sccc3C)cc(C)c2c1 | -24.3% | -19.9% | -20.9 | -3.25 | -30.1 | -21.4%
Cc1ccc(S(=O)c2ccccc2[N+](=O)[O-])cc1 (stereo not drawn) | 4.85% | 9.45% | 1.7 | 22 | -0.6 | -2%
O=C1c2c(O)cccc2C(C(=O)CCCC(=O)C2c3cccc(O)c3C(=O)c3c(O)cccc32)c2cccc(O)c21 | -1.55% | 13.2% | 3.25 | 19.9 | -15.8 | -0.85%
Cc1cccc(Nc2nnc(Nc3cccc(C)n3)c3ccccc23)n1 | -2.15% | -4.5% | -2.75 | -4.25 | -3.8 | 4%
Clc1ccc(-c2nnc3c4ccccc4ccn23)cc1 | 14.5% | -11.1% | -5.1 | 9.55 | -3.95 | 1%
COc1ccc2nc(NC(=O)C(=O)C(C(=O)c3ccccc3-c3ccccc3)C3OC(=O)c4ccccc43)sc2c1 (stereo not drawn) | -3.6% | 9.75% | -14.2 | 0.7 | -1.1 | -16.1%
CCOc1c(OC)cc(C2c3cc4c(c(OCC)c3CC3COC(=O)C32)OCO4)cc1OC (stereo not drawn) | 36.8% | 16.1% | 48.6 | 28.1 | 19.8 | 0.25%
CSc1n[nH]c(SC)n1 | -4.3% | -15.2% | -4.15 | 4.65 | -11.2 | -5.9%
CC(C)(C)NC(=O)NCC1CCCC1NC(=O)NC(C)(C)C (stereo not drawn) | 1.45% | -4.95% | 3.65 | -5.45 | 7.35 | -10.4%
Cc1ccc(C2=CC(=O)/C(=C\C(=O)c3ccc(Br)cc3)O2)c(C)c1 | 76.8% (active) | 77.8% (active) | 62.1 | 34.8 | 52.2 | 71.9% (active)
CC(=O)CC(C)(C)S(=O)(=O)c1ccc(C)cc1 | 4% | -5.05% | 24.4 | -26.4 | 11.8 | 5.05%
